# Reference: PubChem BioAssay
# Records with an inconclusive call do not appear. Calls of active or inactive are those of the source.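 The calls were made as follows, unless noted: active = differentiation response of at least 50%, scaled between solvent and reference control, from cells with both markers; inactive = the rest.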
# Tests used:
# [1] = yeast TOR pathway RPL19A-GFP modulators, primary screen, cell-based, S. cerevisiae, multiplex flow cytometry (AID 1862; in the data active = percent of DMSO control GFP below about 86%;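 also: lower values mimic rapamycin by blocking the RPL19A rise seen in DMSO cells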); conditions: S. cerevisiae RPL19A-GFP strain, flow cytometry fluorescence, 3 h; at 10 µM; stronger effect = lower value
# [2] = modulators of MEP2-GFP levels in yeast, primary screen, S. cerevisiae, multiplex flow cytometry (AID 1867;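 active = GFP response, as percent of the DMSO control, above the screen-wide mean plus 3 SD, about 139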;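 also: median GFP channel fluorescence of barcode-gated MEP2-GFP cells measured by flow cytometry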); conditions: S. cerevisiae MEP2-GFP strain, 3 h, at 10 µM, stronger effect = higher value, 100% means same as DMSO wells
# [3] = modulators of CIT2-GFP expression in yeast, primary screen, S. cerevisiae, GFP fusion, multiplex flow cytometry (AID 1870;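 active = percent response above a set limit, the screen-wide mean plus 3 SD, cut at about 130% in these data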;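 also: barcoded CIT2-GFP strain pooled with four other GFP strains with rapamycin as positive control; median GFP fluorescence per well over plate mean of DMSO wells so 100% = DMSO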); conditions: 3 h, at 10 µM, stronger effect = higher value
# [4] = modulators of LAP4-GFP expression in yeast, primary screen, S. cerevisiae, multiplex flow cytometry (AID 1873;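 active = GFP signal, as percent of the solvent control, above the screen mean plus 3 SD, about 149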); conditions: 3 h, at 10 µM, stronger effect = higher value
# [5] = modulators of AGP1-GFP expression in yeast TOR pathway, primary screen, cell-based, multiplex flow cytometry, S. cerevisiae (AID 1887;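 active = GFP signal above the screen-wide mean plus 3 SD, that is over about 124.5% of the solvent control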;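 also: AGP1-GFP fusion strain of S. cerevisiae within a five-strain barcoded multiplex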); conditions: 3 h, at 10 µM, stronger effect = higher value
# [6] = inhibitors of CD8+ T cell-vesicle binding, pilot screen, LFA-1/ICAM-1 modulator project, MLPCN validation set, flow cytometry (AID 2523;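 active = response below a set limit, under 55% cells CD8-positive and vesicle-bound, and CD8 cells' 90th-percentile brightness under 279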;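 as to vesicle binding response: mean PE anti-B7-1 fluorescence of CD8+ cells relative to row control; 100% = QL9-loaded vesicles with DMSO vehicle in the same plate row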); conditions: 2C mouse CD8+ T cells, at 7 µM, stronger effect = lower value; double positive events: measured here: CD8+/vesicle+ event percentage
# [7] = target: Integrin beta-1 (Homo sapiens) + Integrin alpha-4 (Homo sapiens) (UniProt P13612+P05556); experiment: inhibition of HUTS-21 binding to VLA-4, pilot screen, VLA-4 allosteric modulator project, U937 cells, HUTS-21 mAb, flow cytometry, validation set (AID 2674;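 active = inhibition above 50%, about 3 SD of the validation set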;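 also: antibody binding induced by the VLA-4 ligand LDV present at three times its Kd; 0% = LDV ligand with antibody and no compound and 100% = antibody without LDV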); conditions: HUTS-21 LIBS mAb binding, at 6.7 µM, stronger effect = higher value, binding induced by LDV ligand
# Chain of Integrin beta-1 (Homo sapiens) + Integrin alpha-4 (Homo sapiens) (P05556 whole entry, looked up): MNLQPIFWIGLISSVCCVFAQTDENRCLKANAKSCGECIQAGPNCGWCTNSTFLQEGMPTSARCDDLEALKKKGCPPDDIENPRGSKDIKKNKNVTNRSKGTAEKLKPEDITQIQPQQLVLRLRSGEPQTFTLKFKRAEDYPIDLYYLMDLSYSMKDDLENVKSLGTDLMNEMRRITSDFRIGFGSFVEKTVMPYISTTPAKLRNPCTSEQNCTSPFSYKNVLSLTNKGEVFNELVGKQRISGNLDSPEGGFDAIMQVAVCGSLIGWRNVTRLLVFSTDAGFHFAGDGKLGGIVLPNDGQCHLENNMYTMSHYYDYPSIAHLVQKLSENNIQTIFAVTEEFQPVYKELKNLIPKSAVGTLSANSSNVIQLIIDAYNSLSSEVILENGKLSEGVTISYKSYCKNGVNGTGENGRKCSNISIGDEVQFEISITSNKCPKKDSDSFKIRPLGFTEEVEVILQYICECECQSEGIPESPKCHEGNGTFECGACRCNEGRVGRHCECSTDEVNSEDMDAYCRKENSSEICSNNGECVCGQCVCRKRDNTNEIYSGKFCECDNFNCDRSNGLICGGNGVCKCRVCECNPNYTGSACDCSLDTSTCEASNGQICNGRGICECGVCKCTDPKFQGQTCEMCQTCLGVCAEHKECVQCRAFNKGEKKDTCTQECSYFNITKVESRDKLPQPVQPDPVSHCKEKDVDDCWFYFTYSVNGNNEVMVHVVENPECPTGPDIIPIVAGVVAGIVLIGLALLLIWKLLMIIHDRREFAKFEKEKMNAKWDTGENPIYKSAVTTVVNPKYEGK
# Chain of Integrin beta-1 (Homo sapiens) + Integrin alpha-4 (Homo sapiens) (P13612 whole entry, looked up): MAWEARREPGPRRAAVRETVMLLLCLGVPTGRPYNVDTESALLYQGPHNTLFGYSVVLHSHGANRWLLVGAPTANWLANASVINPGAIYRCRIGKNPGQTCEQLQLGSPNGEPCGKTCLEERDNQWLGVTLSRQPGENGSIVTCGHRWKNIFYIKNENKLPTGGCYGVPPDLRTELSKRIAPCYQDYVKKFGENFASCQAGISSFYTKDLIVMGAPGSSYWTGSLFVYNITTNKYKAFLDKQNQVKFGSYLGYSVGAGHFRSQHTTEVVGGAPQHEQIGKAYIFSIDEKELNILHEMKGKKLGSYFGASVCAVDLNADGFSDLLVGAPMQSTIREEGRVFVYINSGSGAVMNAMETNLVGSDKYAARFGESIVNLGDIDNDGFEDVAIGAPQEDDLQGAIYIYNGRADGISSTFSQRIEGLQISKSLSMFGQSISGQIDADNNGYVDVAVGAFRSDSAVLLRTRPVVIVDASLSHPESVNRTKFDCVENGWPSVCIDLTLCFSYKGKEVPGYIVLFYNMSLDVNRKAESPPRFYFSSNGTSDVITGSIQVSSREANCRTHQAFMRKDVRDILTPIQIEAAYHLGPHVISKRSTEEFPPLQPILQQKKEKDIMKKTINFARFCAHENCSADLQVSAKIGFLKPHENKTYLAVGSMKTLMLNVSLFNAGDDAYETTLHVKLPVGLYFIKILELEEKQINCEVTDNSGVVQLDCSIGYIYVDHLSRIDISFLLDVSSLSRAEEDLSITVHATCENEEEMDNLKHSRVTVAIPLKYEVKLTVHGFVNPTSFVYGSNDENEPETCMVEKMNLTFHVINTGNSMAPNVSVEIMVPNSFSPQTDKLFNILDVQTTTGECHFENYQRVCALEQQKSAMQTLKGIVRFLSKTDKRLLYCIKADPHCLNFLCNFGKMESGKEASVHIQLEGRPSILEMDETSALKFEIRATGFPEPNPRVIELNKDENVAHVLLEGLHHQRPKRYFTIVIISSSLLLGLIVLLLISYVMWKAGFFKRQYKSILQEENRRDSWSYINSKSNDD
# [8] = superoxide lowering in aged yeast cells, pilot screen, validation compound set (AID 2706;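 active = superoxide response below 65% of plate, a cut near 3 SD across the whole screen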;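 also: yeast exposed to compound for one week at 30 degrees C before staining; 100% = mean of all compound wells on the same plate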); conditions: S. cerevisiae aging, superoxide DHE fluorescence; at 10 µM; stronger effect = lower value
# [9] = target: Beta-adrenergic receptor kinase 1 (Homo sapiens) (UniProt P25098); experiment: GRK2 binders displacing RNA aptamer, biochemical, validation, human GRK2, bead flow cytometry (AID 488806;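 active = aptamer binding inhibition above 30%, about 3 SD of noise from non-fluorescent compounds; inactive = inhibition at or below 30%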); conditions: bead-bound GRK2, FAM-aptamer displacement, at 10 µM, stronger effect = higher value
# Chain of Beta-adrenergic receptor kinase 1 (Homo sapiens) (P25098 whole entry, looked up): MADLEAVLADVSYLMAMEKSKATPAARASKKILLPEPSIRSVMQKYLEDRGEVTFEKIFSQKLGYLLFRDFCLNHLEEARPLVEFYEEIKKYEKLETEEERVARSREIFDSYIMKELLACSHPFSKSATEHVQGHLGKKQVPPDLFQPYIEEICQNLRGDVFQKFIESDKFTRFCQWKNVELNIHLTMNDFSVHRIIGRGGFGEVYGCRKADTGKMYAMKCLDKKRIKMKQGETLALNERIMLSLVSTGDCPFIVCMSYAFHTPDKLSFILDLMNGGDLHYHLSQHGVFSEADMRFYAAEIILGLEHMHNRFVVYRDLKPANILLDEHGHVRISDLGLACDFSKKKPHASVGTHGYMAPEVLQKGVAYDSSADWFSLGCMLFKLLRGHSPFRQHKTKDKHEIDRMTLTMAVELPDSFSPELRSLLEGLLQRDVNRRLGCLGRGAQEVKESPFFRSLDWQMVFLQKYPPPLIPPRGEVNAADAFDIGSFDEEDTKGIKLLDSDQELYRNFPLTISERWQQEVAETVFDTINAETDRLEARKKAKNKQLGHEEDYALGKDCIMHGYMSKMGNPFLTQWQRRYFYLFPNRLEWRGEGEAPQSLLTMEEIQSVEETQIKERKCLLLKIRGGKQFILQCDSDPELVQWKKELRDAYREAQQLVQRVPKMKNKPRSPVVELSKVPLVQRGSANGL
# [10] = target: Beta-2 adrenergic receptor (Homo sapiens) (UniProt P07550); experiment: beta2AR agonists driving receptor internalization, pilot screen, cell-based, FAP fluorogen, flow cytometry, validation set (AID 504459;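 active = percent response above 42, roughly 3 SD of non-fluorescent test compounds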;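 also: agonist-driven loss of surface beta2AR via internalization measured by FAP dye flow cytometry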); conditions: Am2.2-beta2AR cells, FAP surface receptor flow cytometry; at 10 µM; stronger effect = higher value
# Chain of Beta-2 adrenergic receptor (Homo sapiens) (P07550 whole entry, looked up): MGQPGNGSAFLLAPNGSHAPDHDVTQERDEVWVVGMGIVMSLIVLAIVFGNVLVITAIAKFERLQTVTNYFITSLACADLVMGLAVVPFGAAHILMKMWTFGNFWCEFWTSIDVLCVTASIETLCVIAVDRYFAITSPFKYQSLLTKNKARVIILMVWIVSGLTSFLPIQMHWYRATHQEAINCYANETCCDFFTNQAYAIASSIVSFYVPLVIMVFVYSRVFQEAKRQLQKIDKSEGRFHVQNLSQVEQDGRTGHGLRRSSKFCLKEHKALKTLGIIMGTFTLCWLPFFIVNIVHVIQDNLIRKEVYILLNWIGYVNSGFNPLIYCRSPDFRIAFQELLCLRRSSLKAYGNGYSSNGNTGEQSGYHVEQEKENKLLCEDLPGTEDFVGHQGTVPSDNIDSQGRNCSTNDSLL
# [11] = target: AP-2 complex subunit beta (Homo sapiens) (UniProt P63010); experiment: inhibitors of arrestin peptide binding to AP2, pilot screen, biochemical, validation set, GST-AP2 beads, flow cytometry (AID 504541;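 active = inhibition above 54%, about 3 SD of non-fluorescent compounds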;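 also: AP2 carries R879A mutation and is captured from E. coli lysate; bead-bound FITC arrestin peptide fluorescence measuring arrestin peptide binding to AP2; 0% = DMSO wells and 100% = excess unlabeled arrestin peptide control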); conditions: FITC arrestin peptide, at 10 µM, stronger effect = higher value, AP2 beta2 appendage fragment, R879A mutant
# Chain of AP-2 complex subunit beta (Homo sapiens) (P63010 whole entry, looked up, the tested form may be a part, one chain of several): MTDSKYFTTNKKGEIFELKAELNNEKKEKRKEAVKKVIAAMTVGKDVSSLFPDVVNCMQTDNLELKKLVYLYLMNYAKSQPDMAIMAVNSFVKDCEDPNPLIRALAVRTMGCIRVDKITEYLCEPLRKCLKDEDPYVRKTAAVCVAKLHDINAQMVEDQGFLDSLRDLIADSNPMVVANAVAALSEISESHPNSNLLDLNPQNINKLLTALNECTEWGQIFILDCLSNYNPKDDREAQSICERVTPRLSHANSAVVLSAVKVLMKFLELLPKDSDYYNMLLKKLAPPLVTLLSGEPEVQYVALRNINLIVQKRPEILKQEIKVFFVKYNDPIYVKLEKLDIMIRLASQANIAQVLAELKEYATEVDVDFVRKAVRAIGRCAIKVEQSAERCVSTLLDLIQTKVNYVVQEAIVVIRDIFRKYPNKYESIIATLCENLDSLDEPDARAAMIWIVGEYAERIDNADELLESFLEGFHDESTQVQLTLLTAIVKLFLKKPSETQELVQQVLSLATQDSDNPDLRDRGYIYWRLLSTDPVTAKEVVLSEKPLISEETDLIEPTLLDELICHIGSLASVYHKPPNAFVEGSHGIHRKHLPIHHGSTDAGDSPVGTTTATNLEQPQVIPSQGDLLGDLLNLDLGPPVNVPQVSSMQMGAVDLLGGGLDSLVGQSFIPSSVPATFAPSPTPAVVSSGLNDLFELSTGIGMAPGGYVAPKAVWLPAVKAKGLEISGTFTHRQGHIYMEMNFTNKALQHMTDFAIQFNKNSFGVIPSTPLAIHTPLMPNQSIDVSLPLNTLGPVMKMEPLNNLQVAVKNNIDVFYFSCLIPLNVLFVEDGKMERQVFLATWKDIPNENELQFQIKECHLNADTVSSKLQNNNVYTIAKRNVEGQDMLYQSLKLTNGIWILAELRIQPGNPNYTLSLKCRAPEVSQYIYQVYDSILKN
# [12] = yeast V-ATPase proton transport modulators, S. cerevisiae, pHLuorin, HTS validation (AID 504600; in the data active = response above about 15%;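 also: plate controls were DMSO for no effect and reference compound for full effect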); conditions: S. cerevisiae pHLuorin cytosolic pH, at 10 µM, stronger effect = higher value
# [13] = tested on: anti-desmoglein-3 scFv antibody binding to human DSG3; experiment: inhibitors of anti-DSG3 scFv binding to DSG3, pilot screen, biochemical, validation compound set, bead-based, flow cytometry (AID 588368;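 active = binding below the plate cutoff, the plate median minus 3 SD, with a reading above zero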;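 also: signal is the median channel fluorescence of bead-bound GFP antibody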); conditions: Protein G beads, DSG3-Fc, scFv-GFP binding, at 10 µM, stronger effect = lower value
# [14] = inhibitors of fungal efflux pumps CDR1, CDR2, MDR1, pilot screen, validation compound set, multiplex, phenotypic (AID 588506;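 active = efflux inhibition above 0.42, the validation set average plus 4 SD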;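 also: Nile Red retained in cells so higher fluorescence means more efflux inhibition; 0 = negative control wells and 1 = enniatin B 25 µM full block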); conditions: S. cerevisiae pump-expressing triplex, Nile Red efflux flow cytometry; at 10 µM; stronger effect = higher value; the pumps come from Candida albicans
# [15] = target: ATP-binding cassette sub-family B member 6 (Homo sapiens) (UniProt Q9NP58); experiment: ABCB6 transporter inhibitors, pilot screen, K562-ABCB6 cells, flow cytometry, validation set (AID 588550;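 active = inhibition above the screen-wide mean plus 3 SD, about 51%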;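 also: 0% = DMSO wells and 100% = benzethonium chloride 70 µM positive control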); conditions: K562-ABCB6 porphyrin accumulation, 1 h, at 10 µM, stronger effect = higher value
# Chain of ATP-binding cassette sub-family B member 6 (Homo sapiens) (Q9NP58 whole entry, looked up): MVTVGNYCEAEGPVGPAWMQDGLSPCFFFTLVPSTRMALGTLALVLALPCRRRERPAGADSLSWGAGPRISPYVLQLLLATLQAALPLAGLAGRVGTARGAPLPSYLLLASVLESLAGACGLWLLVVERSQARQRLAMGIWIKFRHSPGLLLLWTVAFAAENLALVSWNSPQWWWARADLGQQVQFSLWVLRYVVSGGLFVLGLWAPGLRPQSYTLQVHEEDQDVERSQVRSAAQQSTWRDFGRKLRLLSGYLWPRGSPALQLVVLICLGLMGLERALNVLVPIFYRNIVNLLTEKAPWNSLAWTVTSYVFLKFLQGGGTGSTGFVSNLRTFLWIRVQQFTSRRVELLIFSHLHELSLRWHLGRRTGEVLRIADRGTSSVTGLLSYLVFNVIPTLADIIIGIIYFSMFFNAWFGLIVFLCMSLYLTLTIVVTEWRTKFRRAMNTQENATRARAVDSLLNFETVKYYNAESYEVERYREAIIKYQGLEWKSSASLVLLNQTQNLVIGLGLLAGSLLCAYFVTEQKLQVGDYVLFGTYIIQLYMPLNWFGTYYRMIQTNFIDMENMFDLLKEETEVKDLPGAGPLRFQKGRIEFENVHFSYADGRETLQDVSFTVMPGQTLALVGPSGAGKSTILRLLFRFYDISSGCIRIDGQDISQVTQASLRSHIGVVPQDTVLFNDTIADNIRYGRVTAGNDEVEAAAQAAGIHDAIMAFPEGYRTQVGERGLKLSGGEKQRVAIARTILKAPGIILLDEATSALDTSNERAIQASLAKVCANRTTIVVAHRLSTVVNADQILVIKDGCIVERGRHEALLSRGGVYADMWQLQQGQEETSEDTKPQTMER
# [16] = promoters of myeloid differentiation in arrested cells, primary screen, cell-based, GFP/MAC1 double positive, flow cytometry, validation set (AID 588685); conditions: ER-HoxA9 marrow cells, stronger effect = higher value, normalized: vehicle 0, fulvestrant 100;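 also: compound exposure lasts four days before antibody staining and flow analysis; 0% = DMSO wells and 100% = 5 µM fulvestrant positive control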
SMILES,percent of DMSO control GFP [1],GFP response vs DMSO [2],percent response of DMSO control [3],GFP response vs DMSO [4],"GFP response, % of DMSO [5]",double positive events [6],vesicle binding response [6],inhibition [7],superoxide response (% of plate) [8],aptamer binding inhibition [9],response [10],inhibition [11],response [12],binding (% of control) [13],efflux inhibition (fraction of control) [14],inhibition [15],differentiation response [16]
CC1CC(OC(=O)C(O)c2ccccc2)CC(C)(C)N1C (stereo not drawn),94.4% (inactive),112% (inactive),94.8% (inactive),111% (inactive),97.5% (inactive),57.9%,217% (inactive),-8.62% (inactive),99.3% (inactive),0% (inactive),0.13% (inactive),-13.2% (inactive),7.51% (inactive),103% (inactive),-0.03 (inactive),5% (inactive),-18.4% (inactive)
COc1cccc(CC(=O)NCC2COc3ccccc3O2)c1OC (stereo not drawn),103% (inactive),105% (inactive),101% (inactive),102% (inactive),106% (inactive),60.9%,230% (inactive),6.95% (inactive),92.8% (inactive),2% (inactive),3.04% (inactive),-3.19% (inactive),-3.58% (inactive),103% (inactive),-0.1 (inactive),63% (active),-6.03% (inactive)
Cn1c(=S)n(C)c2ccccc21,99.2% (inactive),104% (inactive),94.4% (inactive),110% (inactive),104% (inactive),61.4%,264% (inactive),16.8% (inactive),104% (inactive),3% (inactive),25.9% (inactive),0.89% (inactive),-1.79% (inactive),105% (inactive),0.08 (inactive),7% (inactive),-4% (inactive)
O=C(NCCC(c1ccccc1)c1ccco1)c1cccs1 (stereo not drawn),97.6% (inactive),105% (inactive),91% (inactive),127% (inactive),96.5% (inactive),57.6%,230% (inactive),-5.89% (inactive),105% (inactive),0% (inactive),-13.3% (inactive),-6.88% (inactive),2.49% (inactive),99.7% (inactive),-0.21 (inactive),11% (inactive),-5.6% (inactive)
CC(=O)O[C@H]1C[C@@]2(C)[C@@H](C[C@@H](O)[C@H]3[C@@]4(C)CC[C@@H](O)[C@@H](C)C4CC[C@@]32C)/C1=C(\CCC=C(C)C)C(=O)O (stereo partly drawn),102% (inactive),107% (inactive),104% (inactive),106% (inactive),115% (inactive),63.4%,177% (inactive),11.7% (inactive),116% (inactive),-1% (inactive),-16.8% (inactive),-14.5% (inactive),-3.26% (inactive),100% (inactive),0.17 (inactive),3% (inactive),-9.91% (inactive)
CN1CCCN=C1COC(=O)C(O)(c1ccccc1)C1CCCCC1 (stereo not drawn),103% (inactive),107% (inactive),93.1% (inactive),92.7% (inactive),96.5% (inactive),64%,205% (inactive),7.85% (inactive),98.5% (inactive),6% (inactive),3.5% (inactive),12.1% (inactive),4.32% (inactive),91.9% (inactive),-0.14 (inactive),-5% (inactive),5.13% (inactive)
COc1ccccc1NC(=O)Cn1c(C)cc(=O)c2cccc(OC)c21,102% (inactive),108% (inactive),100% (inactive),90.2% (inactive),99.9% (inactive),60.7%,79.1% (inactive),-11.8% (inactive),105% (inactive),4% (inactive),11.6% (inactive),-11.8% (inactive),0.11% (inactive),103% (inactive),0.58 (active),6% (inactive),-5.68% (inactive)
Cc1cc(/C=N/O)c(C)n1-c1ccc(Br)cc1,100% (inactive),101% (inactive),96.5% (inactive),93.7% (inactive),91.1% (inactive),65.6%,263% (inactive),-7.79% (inactive),115% (inactive),2% (inactive),11.8% (inactive),-0.76% (inactive),-0.17% (inactive),105% (inactive),-0.145 (inactive),-1% (inactive),-6.03% (inactive)
COc1cc(C(=O)NCCCCCC(=O)O)cc(OC)c1OC,104% (inactive),105% (inactive),102% (inactive),103% (inactive),108% (inactive),65.5%,199% (inactive),5.61% (inactive),100% (inactive),2% (inactive),11.2% (inactive),-5.4% (inactive),1.93% (inactive),101% (inactive),-0.23 (inactive),1% (inactive),-19.2% (inactive)
